# SIAE inh: inhibitors of human sialic acid acetylesterase SIAE | SIAE FP-Rh probe binding, fluorescence polarization | inhibition, % at 9.66 µM | 370,000 compounds, 0.69% hits | AID 1053197;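 active = inhibition above a cutoff: mean of compounds within the control limits plus 3 SD of those, cut at about 17% in these data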;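 note: 0% = plate median of compound wells and 100% = probe without SIAE protein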
# Target sequence (Q9HAT2 whole entry, looked up): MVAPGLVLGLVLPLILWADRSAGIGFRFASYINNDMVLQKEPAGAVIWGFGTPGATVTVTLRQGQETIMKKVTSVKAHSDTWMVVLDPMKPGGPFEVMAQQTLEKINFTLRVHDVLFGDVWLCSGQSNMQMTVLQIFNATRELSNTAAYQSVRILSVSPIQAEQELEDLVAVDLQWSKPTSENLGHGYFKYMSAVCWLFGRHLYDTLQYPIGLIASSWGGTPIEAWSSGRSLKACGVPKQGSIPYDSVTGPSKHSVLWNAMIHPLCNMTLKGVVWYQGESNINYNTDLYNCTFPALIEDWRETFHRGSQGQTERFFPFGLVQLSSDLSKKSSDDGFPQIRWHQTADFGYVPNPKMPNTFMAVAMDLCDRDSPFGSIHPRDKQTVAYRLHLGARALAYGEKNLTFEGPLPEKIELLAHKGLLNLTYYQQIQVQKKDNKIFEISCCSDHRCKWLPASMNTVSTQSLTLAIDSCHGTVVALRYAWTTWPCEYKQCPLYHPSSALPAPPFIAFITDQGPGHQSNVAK
# TCR-CD3 inh: inhibitors of human TCR-CD3 interaction | inhibition, % at 9.4 µM | TAMRA-labeled TCR probe fluorescence, biochemical | AID 651800 | 360,000 compounds, 0.37% hits; in the data active = inhibition above about 19%;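 note: recombinant mutant TCR 2C K166C tagged with TAMRA read by polarization; 0% = receptor in buffer alone and 100% = receptor with positive control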
# PAD4 inh: inhibitors of human PAD4; Q9UM07; inhibition, % at 6.36 µM; 330,000 compounds, 0.41% hits; AID 485272; recombinant PAD4, RCA probe fluorescence polarization;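 active = percent inhibition above a cutoff equal to the mean of all tested compounds plus 3 SD, cut at about 15% in these data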;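 note: 0% = PAD4 with RCA probe and DMSO and 100% = probe without PAD4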
# PME-1 inh: PME-1 (human) inhibition. recombinant PME-1, FP-Rh probe fluorescence polarization. inhibition, % at 5.9 µM. 320,000 compounds, 0.53% hits. Q9Y570. AID 2130;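 active = inhibition above the campaign mean of all compounds plus 3 SD, cut at about 26% in these data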;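 note: competitive labeling of PME-1 active site by serine hydrolase directed probe; 0% = PME-1 with DMSO and 100% = wells lacking PME-1 enzyme; inhibitors block probe labeling so polarization falls and inhibition rises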
# PRMT1 inh: blocks human protein arginine methyltransferase 1 | Q99873 | recombinant PRMT1, activity-based probe fluorescence polarization | inhibition, % at 2.79 µM | 370,000 compounds, 1.3% hits | AID 652257;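 active = inhibition above about 21% made by adding two undisclosed values, limit read from the data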
# Fam108B counter: counter-screen for RBBP9 inhibitors: inhibitors of mouse Fam108B | recombinant Fam108B, FP-Rh probe fluorescence polarization | inhibition, % at 9.51 µM | 300,000 compounds, 0.33% hits;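 active = inhibition above the screen mean inhibition plus 3 SD, computed separately per campaign, cut at about 18% in these data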;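 note: inhibitors lower polarization as less probe binds the enzyme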
# PRMT1 inh conf: confirmation of human PRMT1 inhibitors | shares compounds with PRMT1 inh | recombinant His-PRMT1, activity-based probe fluorescence polarization | inhibition, % at 2.79 µM | 3,300 compounds, 42% hits | AID 687036;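 active = mean inhibition across replicates above the hit cutoff derived for the earlier primary screen, cut at about 22% in these data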
# The depositor's hits bear a star; / = no result shown. In the library only some 2.6% were active in any assay of this set; here they are far more common.
SMILES,SIAE inh,TCR-CD3 inh,PAD4 inh,PME-1 inh,PRMT1 inh,Fam108B counter,PRMT1 inh conf
Cc1ccc(NCCC(=O)c2cccc([N+](=O)[O-])c2)c(C)c1,0.1,-7.2,1.9,3.3,36.7*,1.4,40.2*
CCOC(=O)CC[C@@H]1CC[C@]2(CCCN(Cc3cccs3)C2)O1,2.6,/,/,/,-2.9,/,/
O=C1CC(NCc2ccco2)C(=O)N1CCc1ccccc1 (centres undefined),1.0,0.8,3.5,-4.6,-0.7,1.4,/
c1csc(-c2nc3ccccc3s2)c1,0.3,-1.6,-0.1,-3.1,32.7*,-4.1,34.3*
CC(C)NC(=O)COC(=O)c1ccccc1CSC1=NCCS1,7.3,-1.9,-0.5,3.4,-6.5,0.1,/
C[C@H](O)[C@@H]1CN2CCc3c([nH]c4cccc(-c5ccccc5)c34)[C@@H]2C[C@@H]1N(C)C(=O)c1ccco1,-2.8,/,/,/,6.8,/,/
COC(=O)[C@]12C[C@H](CC(=O)N3CCN(C(=O)c4ccco4)CC3)C(=O)N(Cc3cccc4ccccc34)C1=C[C@H](C1CCCC1)O[C@@H]2C,-2.9,/,/,/,-4.4,/,/
O=C1C=C(NNC(=O)c2cccnc2)CC(c2ccco2)C1 (centres undefined),8.2,1.7,-2.5,-3.1,41.6*,-4.2,2.2
Cc1nnsc1C(=O)NNc1c(Cl)cccc1Cl,0.6,-8.7,1.4,5.8,6.3,3.6,/
Nc1ccc(Oc2ccc(F)cc2)nc1,-1.2,-8.8,-5.8,6.0,26.1*,0.6,-2.5
Oc1csc(Cc2nc(-c3ccc(Br)cc3)cs2)n1,-5.1,7.2,-7.3,-1.5,0.8,-3.7,/
Cc1ccc(C)c(NC(=O)CCC(=O)N/N=C/c2cc([N+](=O)[O-])ccc2O)c1,13.5,14.7,1.2,0.8,-2.4,0.7,/
COCCN(C(=O)CCCc1nc2ccccc2s1)c1c(N)n(CC(C)C)c(=O)[nH]c1=O,6.0,-5.9,1.1,1.8,35.5*,/,27.1*
CC(OC(=O)c1ccc(NC(=O)CC#N)cc1)C(=O)NCCC1=CCCCC1 (centres undefined),-25.1,12.8,-2.8,-11.9,-2.2,/,/
COc1cccc(-n2c(-c3ccc4[nH]c(C)c(C)c4c3)n[nH]c2=S)c1,7.6,-8.3,-0.8,6.1,25.8*,2.6,6.6
COC(=O)C1=C(Nc2ccccc2NC(=O)c2ccccc2C(=O)O)CSC1,5.3,5.6,3.2,3.0,25.7*,-2.6,6.5
CCCn1c2ccccc2c2nnc(SCC(=O)OC)nc21,-10.7,-0.8,-2.4,0.0,6.3,-5.5,/
O=C(O)C1C2C=CC(O2)C1C(=O)Nc1ccccc1C(F)(F)F (centres undefined),7.2,2.4,-2.0,2.8,85.2*,-1.9,24.1*
Cc1ccc(NCC(=O)c2ccc([N+](=O)[O-])cc2)cc1,/,/,-0.4,2.4,/,4.1,/
Cc1ccc2nc(-c3ccc(NC(=O)CSc4nnc(Cc5cccs5)n4C)cc3)sc2c1,-9.0,/,/,/,-0.6,/,/
O=c1c2cc([N+](=O)[O-])ccc2sn1-c1ccccc1,5.0,0.3,/,/,63.9*,/,80.6*
CN1C2C=CC(=O)C1C1C(=O)N(c3ccccc3)C(=O)C12 (centres undefined),1.1,-4.1,/,/,28.1*,/,2.3
Cc1nc(-c2ccc(S(=O)(=O)N3CCOCC3)cc2)cs1,-5.0,2.8,4.4,-6.9,1.5,-3.8,/
CC(=O)N1CC=C2C(C#N)=C(N)C(C#N)(C#N)[C@H](c3ccoc3)[C@H]2C1,2.1,9.1,-0.5,3.2,20.6,7.6,/
Cc1cc(=S)nc(-c2ccccn2)[nH]1,8.7,-10.8,3.5,3.8,33.0*,0.4,12.4
SMILES,SIAE inh,TCR-CD3 inh,PAD4 inh,PME-1 inh,PRMT1 inh,Fam108B counter,PRMT1 inh conf
CC(OC(=O)c1cccc(NS(C)(=O)=O)c1)C(=O)Nc1ccc2c(c1)OCO2 (centres undefined),-5.4,3.3,-0.7,-8.0,2.3,/,/
CC(C)C(=O)OCCCN1C(=O)CCC12CCC(c1ccccc1)CC2 (centres undefined),0.6,/,/,/,0.3,/,/
CCn1c(SCC(=O)Nc2ccccc2-c2ccccc2)nnc1-c1ccc(C)cc1,1.1,/,/,/,6.8,/,/
N#CC1=C(N)NC(=S)C(C(N)=O)C1c1ccc(Cl)cc1Cl (centres undefined),5.6,1.0,0.2,1.4,72.5*,-5.2,34.3*
O=C1CCc2cc(S(=O)(=O)N3CCN(Cc4cccc5c4OCO5)CC3)ccc2N1,1.4,/,/,/,5.7,/,/
CCOc1cccc(C2C(C(=O)c3ccc(C)o3)=C(O)C(=O)N2c2nccs2)c1 (centres undefined),6.1,-1.0,-25.9,-9.2,64.6*,-6.9,37.8*
O=C1CC(N2CCC(O)(c3ccc(Cl)cc3)CC2)C(=O)N1 (centres undefined),-4.2,2.2,1.4,-0.3,53.7*,11.9,2.0
O=C1C=C(C2CCCCC2)C(=O)c2ccccc21,5.1,1.8,/,/,30.9*,/,3.7
O=C(Nc1ccc(Cl)cc1Cl)c1ccc2c(c1)OCCO2,-0.5,10.2,3.3,7.1,-1.0,/,/
O=[N+]([O-])c1cc(-c2csc(NC(CO)c3nc4ccccc4n3CCOCCO)n2)ccc1Cl (centres undefined),6.5,7.1,-0.6,6.0,37.2*,3.5,10.3
Cc1ccccc1C(=O)NNC(=S)NC(=O)COc1ccccc1,6.8,-9.5,5.6,0.4,43.8*,0.5,9.1
CSC1=N/C(=C\c2ccc(C)s2)C(=O)S1,-4.7,-1.2,-1.0,-5.0,-0.4,-2.9,/
COc1cc2c(cc1O)CC[n+]1cc3c(OC)c(OC)ccc3cc1-2,4.0,-7.5,2.3,3.6,2.1,-1.2,/
Cc1cnc(NC(=O)CSc2nnc(COc3c(C)cccc3C)o2)s1,3.8,-10.3,-0.5,7.1,38.3*,3.4,-4.6
COc1ccc(Nc2nnc(SCc3cc(=O)n4ccsc4n3)s2)cc1,-9.1,3.5,2.3,11.1,28.8*,3.6,34.7*
CCN1CC=C2C(C#N)=C(N)C(C#N)(C#N)C(CCc3ccccc3)C2C1 (centres undefined),15.1,9.7,20.0*,3.6,49.1*,0.4,25.1*
CCOc1ccc(N2CSC3=C(C#N)C(c4ccco4)CC(=O)N3C2)cc1 (centres undefined),-1.9,14.7,0.3,-3.4,70.9*,1.2,70.4*
CCCSC1=N/C(=C\c2ccc([N+](=O)[O-])o2)C(=O)S1,15.1,9.1,/,/,28.6*,/,6.8
COc1ccccc1CNC(=O)N1CCC(c2nc3ccc(Cl)cc3[nH]2)CC1,1.2,/,/,/,-2.4,/,/
Cc1cccc(NCCC(=O)c2ccc([N+](=O)[O-])cc2)c1C,0.5,-0.1,-5.8,3.7,49.9*,0.8,65.7*
